Source: PubChem BioAssay AID1159580 (chemical genetic matrix, 2015)
Screen size: about 5,500 compounds; about 2,000 (36%) were called active. Not shown: some 18% with an inconclusive outcome. Rule as the data show it: active = normalized growth mostly below about 0.91 (no sharp cut-off); inconclusive = no clear call, values can overlap the other calls; inactive = mostly above about 0.92. The list shows a part of the results.

Test: chemical genetic growth profiling, strain panel (AID 1159580);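 also: tested at 20 µM; growth read once vehicle control cultures reached saturation at 30 °C; 1 = growth at the plate median or of vehicle wells; lower values mean less growth of the strain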
Settings: growth OD
[1] = S. cerevisiae deletion strains, locus YAL040C, strain CLN3, hits give low values
[2] = S. cerevisiae deletion strains, locus YCL061C, strain MRC1 (second series), hits give low values
[3] = S. cerevisiae deletion strains, locus YDR363W, strain ESC2, hits give low values
[4] = S. cerevisiae deletion strains, locus YER002W, strain NOP16, hits give low values
[5] = S. cerevisiae deletion strains, locus YNL128W, strain TEP1, hits give low values
[6] = S. cerevisiae deletion strains, locus YNL153C, strain GIM3, hits give low values
[7] = S. cerevisiae deletion strains, locus YNL175C, strain NOP13, hits give low values
[8] = S. cerevisiae deletion strains, locus YNL197C, strain WHI3, hits give low values
[9] = S. cerevisiae deletion strains, locus YNL224C, strain SQS1, hits give low values
[10] = S. cerevisiae deletion strains, locus YOR083W, strain WHI5 (second series), hits give low values
[11] = S. cerevisiae deletion strains, locus YGR078C, strain PAC10, hits give low values
[12] = S. cerevisiae deletion strains, locus YGR229C, strain SMI1, hits give low values
[13] = S. cerevisiae deletion strains, locus YJR075W, strain HOC1, hits give low values
[14] = S. cerevisiae deletion strains, locus YPL055C, strain LGE1, hits give low values
[15] = S. cerevisiae deletion strains, locus YPL241C, strain CIN2, hits give low values
[16] = S. cerevisiae deletion strains, locus YDL101C, strain DUN1, hits give low values
[17] = S. cerevisiae deletion strains, locus YHR030C, strain SLT2, hits give low values

Measured: normalized growth

CCCn1c(=O)c2[nH]c(-c3ccc(S(=O)(=O)O)cc3)nc2n(CCC)c1=O
inactive: [1] 0.994 | [2] 1.01 | [3] 0.958 | [4] 0.997 | [5] 1 | [6] 1.01 | [7] 0.985 | [8] 0.99 | [9] 1 | [10] 0.979

CC(C)CC(NP(=O)(O)O[C@@H]1O[C@@H](C)[C@H](O)[C@@H](O)[C@H]1O)C(=O)NC(Cc1c[nH]c2ccccc12)C(=O)O (some centres not stated)
inactive: [1] 1.01 | [2] 1.01 | [3] 1.01 | [4] 1 | [11] 1.02 | [12] 1.03 | [13] 1.03 | S. cerevisiae deletion strains, locus YMR307W, strain GAS1, hits give low values 0.994 | [5] 0.993 | [6] 1.04 | [7] 0.998 | [8] 1 | [9] 0.997 | [10] 1.01 | [14] 1.02 | [15] 1.01

O=C1/C(=C/c2c(F)cccc2Cl)Cc2ccccc21
inactive: S. cerevisiae deletion strains, locus YAR019C, strain CDC15, hits give low values 0.965 | S. cerevisiae deletion strains, locus YBL105C, strain PKC1, hits give low values 0.965 | S. cerevisiae deletion strains, locus YBR135W, strain CKS1, hits give low values 0.959 | S. cerevisiae deletion strains, locus YBR136W, strain MEC1, hits give low values 0.962 | S. cerevisiae deletion strains, locus YBR160W, strain CDC28, hits give low values 0.964 | S. cerevisiae deletion strains, locus YDL017W, strain CDC7, hits give low values 0.963 | S. cerevisiae deletion strains, locus YDL028C, strain MPS1, hits give low values 0.96 | [16] 0.96 | S. cerevisiae deletion strains, locus YDL108W, strain KIN28, hits give low values 0.967 | S. cerevisiae deletion strains, locus YDL132W, strain cdc53, hits give low values 0.96 | S. cerevisiae deletion strains, locus YDL214C, strain PRR2, hits give low values 0.96 | S. cerevisiae deletion strains, locus YDR052C, strain DBF4, hits give low values 0.977 | S. cerevisiae deletion strains, locus YDR054C, strain cdc34, hits give low values 0.961 | S. cerevisiae deletion strains, locus YDR226W, strain ADK1, hits give low values 0.967 | S. cerevisiae deletion strains, locus YDR477W, strain SNF1, hits give low values 0.945 | S. cerevisiae deletion strains, locus YER123W, strain YCK3, hits give low values 0.876 | S. cerevisiae deletion strains, locus YER133W, strain GLC7, hits give low values 0.948 | S. cerevisiae deletion strains, locus YFL009W, strain cdc4, hits give low values 0.961 | S. cerevisiae deletion strains, locus YFL029C, strain CAK1, hits give low values 0.961 | S. cerevisiae deletion strains, locus YFR003C, strain YPI1, hits give low values 0.962 | S. cerevisiae deletion strains, locus YFR019W, strain FAB1, hits give low values 0.903 | S. cerevisiae deletion strains, locus YFR028C, strain CDC14, hits give low values 0.96 | S. cerevisiae deletion strains, locus YGR040W, strain KSS1, hits give low values 0.947 | S. cerevisiae deletion strains, locus YGR052W, strain FMP48, hits give low values 0.974 | S. cerevisiae deletion strains, locus YGR092W, strain DBF2, hits give low values 0.841 | [17] 0.882 | S. cerevisiae deletion strains, locus YHR079C, strain IRE1, hits give low values 0.884 | S. cerevisiae deletion strains, locus YHR082C, strain KSP1, hits give low values 0.916 | S. cerevisiae deletion strains, locus YHR205W, strain SCH9, hits give low values 0.871 | S. cerevisiae deletion strains, locus YIL147C, strain SLN1, hits give low values 0.963 | S. cerevisiae deletion strains, locus YJL095W, strain BCK1, hits give low values 0.927 | S. cerevisiae deletion strains, locus YJL128C, strain PBS2, hits give low values 0.929 | S. cerevisiae deletion strains, locus YJL157C, strain FAR1, hits give low values 0.945 | S. cerevisiae deletion strains, locus YJR016C, strain ILV3, hits give low values 0.965 | S. cerevisiae deletion strains, locus YJR066W, strain TOR1 (second series), hits give low values 0.906 | S. cerevisiae deletion strains, locus YJR066W, strain TOR1, hits give low values 0.892 | S. cerevisiae deletion strains, locus YKL048C, strain ELM1, hits give low values 0.968 | S. cerevisiae deletion strains, locus YKL067W, strain YNK1, hits give low values 0.961 | S. cerevisiae deletion strains, locus YKL101W, strain HSL1, hits give low values 0.965 | S. cerevisiae deletion strains, locus YKL193C, strain SDS22, hits give low values 0.961 | S. cerevisiae deletion strains, locus YKL203C, strain TOR2, hits give low values 1.03 | S. cerevisiae deletion strains, locus YLR133W, strain CKI1, hits give low values 0.955 | S. cerevisiae deletion strains, locus YLR403W, strain SFP1, hits give low values 0.927 | S. cerevisiae deletion strains, locus YML070W, strain DAK1, hits give low values 0.929 | S. cerevisiae deletion strains, locus YMR001C, strain CDC5, hits give low values 0.961 | S. cerevisiae deletion strains, locus YMR205C, strain PFK2 (second series), hits give low values 0.956 | S. cerevisiae deletion strains, locus YMR277W, strain FCP1, hits give low values 0.963 | S. cerevisiae deletion strains, locus YNL006W, strain LST8, hits give low values 0.97 | S. cerevisiae deletion strains, locus YNL020C, strain ARK1, hits give low values 0.947 | S. cerevisiae deletion strains, locus YNL161W, strain CBK1, hits give low values 0.965 | S. cerevisiae deletion strains, locus YNL183C, strain NPR1, hits give low values 0.9 | S. cerevisiae deletion strains, locus YNL207W, strain RIO2, hits give low values 0.965 | S. cerevisiae deletion strains, locus YNL222W, strain SSU72, hits give low values 0.965 | S. cerevisiae deletion strains, locus YNL307C, strain MCK1 (second series), hits give low values 0.885 | S. cerevisiae deletion strains, locus YOL078W, strain AVO1, hits give low values 0.962 | S. cerevisiae deletion strains, locus YOL136C, strain PFK27, hits give low values 0.92 | S. cerevisiae deletion strains, locus YOR061W, strain CKA2, hits give low values 0.942 | S. cerevisiae deletion strains, locus YOR119C, strain RIO1, hits give low values 0.952 | S. cerevisiae deletion strains, locus YOR231W, strain MKK1, hits give low values 0.92 | S. cerevisiae deletion strains, locus YOR329C, strain SCD5, hits give low values 0.963 | S. cerevisiae deletion strains, locus YPL031C, strain PHO85, hits give low values 0.928 | S. cerevisiae deletion strains, locus YPL153C, strain RAD53, hits give low values 0.947 | S. cerevisiae deletion strains, locus YPL204W, strain HRR25, hits give low values 0.927 | S. cerevisiae deletion strains, locus YPL209C, strain IPL1, hits give low values 0.968 | S. cerevisiae deletion strains, locus YPL256C, strain CLN2, hits give low values 0.887 | S. cerevisiae deletion strains, locus YPR025C, strain CCL1, hits give low values 0.957 | S. cerevisiae deletion strains, locus YPR106W, strain ISR1, hits give low values 0.957 | S. cerevisiae deletion strains, locus YPR111W, strain DBF20, hits give low values 0.957 | S. cerevisiae deletion strains, strain NNK1, hits give low values 0.943 | S. cerevisiae deletion strains, strain TSCII, hits give low values 0.962
active: S. cerevisiae deletion strains, locus YLR113W, strain HOG1, hits give low values 0.834

O=C1NC(c2c(F)cccc2Cl)Nc2ccccc21 (configuration not stated)
inactive: S. cerevisiae deletion strains, locus YAL013W, strain DEP1, hits give low values 1.01 | S. cerevisiae deletion strains, locus YBR229C, strain ROT2, hits give low values 1.01 | S. cerevisiae deletion strains, locus YCL061C, strain MRC1, hits give low values 1.03 | [16] 1.02 | S. cerevisiae deletion strains, locus YDL134C, strain PPH21, hits give low values 1 | S. cerevisiae deletion strains, locus YDR150W, strain NUM1, hits give low values 0.987 | S. cerevisiae deletion strains, locus YEL061C, strain CIN8, hits give low values 1 | [11] 1.03 | [12] 0.988 | [17] 1 | S. cerevisiae deletion strains, locus YHR087W, strain rtc3, hits give low values 1.02 | S. cerevisiae deletion strains, locus YJL187C, strain SWE1, hits give low values 1 | S. cerevisiae deletion strains, locus YJR043C, strain POL32, hits give low values 0.998 | [13] 0.998 | S. cerevisiae deletion strains, locus YKL190W, strain CNB1, hits give low values 1.01 | S. cerevisiae deletion strains, locus YLR039C, strain RIC1, hits give low values 0.94 | S. cerevisiae deletion strains, locus YLR058C, strain SHM2 (second series), hits give low values 1.02 | S. cerevisiae deletion strains, locus YLR085C, strain ARP6, hits give low values 0.984 | S. cerevisiae deletion strains, locus YLR262C, strain YPT6, hits give low values 0.926 | S. cerevisiae deletion strains, locus YML094W, strain GIM5, hits give low values 1.05 | S. cerevisiae deletion strains, locus YMR219W, strain ESC1, hits give low values 1 | S. cerevisiae deletion strains, locus YMR263W, strain SAP30, hits give low values 0.978 | [6] 1.01 | S. cerevisiae deletion strains, locus YNL298W, strain CLA4 (second series), hits give low values 0.979 | S. cerevisiae deletion strains, locus YNL322C, strain KRE1, hits give low values 1 | S. cerevisiae deletion strains, locus YNR030W, strain Alg12, hits give low values 1.02 | [14] 1 | [15] 1.04 | S. cerevisiae deletion strains, locus YPR135W, strain CTF4, hits give low values 1.06 | S. cerevisiae strains, strain wild type, hits give low values 1.01
